Many of the other results were omitted from the sample, so hits are more common in it than they were.
IDE exosite inh = exo-site inhibitors of human IDE, primary screen, biochemical, fluorescence anisotropy, probe displacement | actives 6.3% (n = 17,000) | Insulin-degrading enzyme (Homo sapiens), P14735 | purified IDE, FL-6b probe fluorescence polarization; active compounds read low | z-score at 20 µM;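 active = z-score of -3 or lower, meaning strong loss of probe binding signal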;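 also: His-tagged human IDE residues 42-1019 made in E. coli with 30 nM FL-6b probe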
* marks the source's active call; other numbers are inactive results.

SMILES	IDE exosite inh
N#Cc1ccc(-c2ccc([C@H]3[C@@H](CO)N4C(=O)CN(C(=O)C5CCCC5)C[C@@H]34)cc2)cc1	0.262
CN(C)C(=O)c1cccc(-c2ccc([C@@H]3[C@H]4CN(S(C)(=O)=O)CCCCN4[C@H]3CO)cc2)c1	4.01
C[C@@H]1CN([C@@H](C)CO)C(=O)c2cc(NC(=O)NC3CCCCC3)ccc2O[C@H]1CN(C)S(C)(=O)=O	0.748
CN1C(=O)c2cc(NS(=O)(=O)c3cccc(F)c3)ccc2OC[C@@H]2O[C@H](CC(=O)N3CCc4ccccc4C3)CC[C@@H]21	1.01
COc1cccc(-c2ccc([C@H]3[C@@H](CO)N4CCCCN(S(=O)(=O)c5cn(C)cn5)C[C@@H]34)cc2)c1	0.929
O=C(C[C@H]1CC[C@H](NC(=O)c2cccnc2)[C@@H](CO)O1)NCc1ccc(Cl)c(Cl)c1	-0.39
COc1cccc(-c2ccc([C@H]3[C@H]4CN(C(=O)C5CCC5)CC(=O)N4[C@H]3CO)cc2)c1	-5.75*
COc1ccc2c3c(n(C)c2c1)[C@H](CO)N(CC1CC1)CC31CCN(S(=O)(=O)c2cccs2)CC1	-1.27
CC(C)NC(=O)N1CCCCN2[C@H](C1)[C@H](c1ccc(C#Cc3ccccc3F)cc1)[C@@H]2CO	-9.59*
Cn1cnc(S(=O)(=O)N2CCCCN3[C@H](CO)[C@@H](c4ccc(-c5ccccc5)cc4)[C@H]3C2)c1	1.31
COc1ccccc1-c1ccc([C@H]2[C@H]3CN(S(=O)(=O)c4cn(C)cn4)CCCCN3[C@H]2CO)cc1	0.557
O=C(Nc1cccc(F)c1)N1CC(=O)N2[C@@H](CO)[C@@H](c3ccc(Br)cc3)[C@@H]2C1	1.32
COc1cccc(NC(=O)Nc2ccc3c(c2)C(=O)N(C)C[C@@H](OC)[C@@H](C)CN[C@H](C)CO3)c1	-0.955
CN(C)CC#Cc1ccc([C@H]2[C@@H](CO)N3CCCCN(C(=O)C4CCC4)C[C@H]23)cc1	0.0632
O=C(Nc1ccccc1)N1CCCCN2[C@H](CO)[C@H](c3ccc(-c4ccccc4)cc3)[C@H]2C1	-0.68
COc1cccc(-c2ccc([C@@H]3[C@@H](CO)N4CCCCN(S(=O)(=O)c5cccs5)C[C@H]34)cc2)c1	0.672
COCC(=O)N1CC(=O)N2[C@H](C1)[C@@H](c1ccc(-c3ccccc3C)cc1)[C@@H]2CO	-13.6*
COc1ccccc1NC(=O)N1CCCCN2[C@H](C1)[C@H](c1ccc(C#Cc3ccccc3)cc1)[C@@H]2CO	1.25
O=C(c1ccc(F)cc1)N1CC(=O)N2[C@@H](CO)[C@H](c3ccc(/C=C/c4ccccc4)cc3)[C@@H]2C1	-5.27*
C[C@@H]1CN([C@H](C)CO)S(=O)(=O)c2ccc(C#Cc3ccccc3F)cc2O[C@H]1CN(C)C(=O)Cc1cccnc1	0.961
Cc1cccc(-c2ccc([C@H]3[C@@H](CO)N4CCCCN(C(=O)NC(C)C)C[C@@H]34)cc2)c1	-6.02*
O=C1CN(S(=O)(=O)c2ccccc2)C[C@@H]2[C@@H](c3ccc(C#CCc4ccccc4)cc3)[C@H](CO)N12	4.76
O=S(=O)(c1cccc(F)c1)N1[C@@H]2CNC[C@H]1C2c1ccc(-c2ccccc2F)cc1 (stereo partly specified)	-1.07
C[C@@H](O)C#Cc1ccc([C@@H]2[C@H]3CN(C(=O)Nc4ccccc4)CCCCN3[C@H]2CO)cc1	0.109
O=C(Nc1ccccc1F)N1CC(=O)N2[C@@H](CO)[C@@H](c3ccc(-c4cccnc4)cc3)[C@@H]2C1	-1.57
SMILES	IDE exosite inh
COc1cccc(S(=O)(=O)N2[C@@H]3CNC[C@H]2C3c2ccc(-c3cccc(C)c3)cc2)c1 (stereo partly specified)	-1.52
COc1ccc(NC(=O)N2C[C@@H](O)COC[C@H]3O[C@@H](CC(=O)NCc4ccncn4)CC[C@@H]32)cc1	-0.289
Cc1cccc(-c2ccc([C@@H]3[C@@H](CO)N4CCCCN(S(=O)(=O)c5cccs5)C[C@@H]34)cc2)c1	-3.77*
O=C(CC1CC1)N1CC(=O)N2[C@H](CO)[C@@H](c3ccc(C#Cc4ccccc4)cc3)[C@@H]2C1	-7.65*
CC(C)CC#Cc1ccc([C@@H]2[C@H]3CN(C(=O)Nc4ccc(F)cc4)CC(=O)N3[C@H]2CO)cc1	4.14
CC(C)NC(=O)N1CCCCN2[C@H](CO)[C@@H](c3ccc(C#Cc4ccccc4)cc3)[C@@H]2C1	-7.45*
CC(=O)N1CCCCN2[C@H](CO)[C@H](c3ccc(-c4ccc(C)cc4)cc3)[C@@H]2C1	0.446
CO[C@H](CN(C)Cc1ccc2c(c1)OCO2)[C@H](C)CN(C(=O)Nc1ccc(F)cc1)[C@@H](C)CO	0.0147
CN1CCCCN2[C@H](CO)[C@H](c3ccc(C#CC4(O)CCCC4)cc3)[C@H]2C1	3.52
Cc1cccc(S(=O)(=O)N2CCCCN3[C@@H](CO)[C@@H](c4ccc(C#CC(C)C)cc4)[C@@H]3C2)c1	4.66
CO[C@@H](CN(C)Cc1ccc2c(c1)OCO2)[C@H](C)CN(C(=O)Nc1ccc(F)cc1)[C@H](C)CO	0.217
O=C(N[C@@H]1CC[C@@H](CC(=O)N2CCOCC2)O[C@H]1CO)c1cccc(F)c1	1.17
C/C=C/c1ccc([C@H]2[C@@H](CO)N(S(=O)(=O)CC)[C@H]2CN(C)C(=O)CC)cc1	1.09
COCC(=O)N1CCCCN2[C@@H](CO)[C@H](c3ccc(-c4ccc(C)cc4)cc3)[C@@H]2C1	2.35
CC(C)(O)C#Cc1ccc([C@@H]2[C@@H](CO)N3CCCCN(C(=O)c4cccnc4)C[C@@H]23)cc1	3.42
N#Cc1ccc(-c2ccc([C@@H]3[C@@H]4CN(S(=O)(=O)Cc5ccccc5)C[C@H]3N4)cc2)cc1	-0.716
COc1ccc(-c2ccc([C@@H]3[C@@H](CO)N4C(=O)CN(C(=O)C5CCC5)C[C@@H]34)cc2)cc1	2.35
CCC(=O)N1[C@H](CO)[C@@H](c2ccccc2)[C@H]1CN(C(C)C)S(C)(=O)=O	4.58
Cc1ccccc1-c1ccc([C@H]2[C@@H](CO)N3CCCCN(C(=O)NC4CCCC4)C[C@H]23)cc1	-17.3*
CC(C)C#Cc1ccc([C@@H]2[C@H](CO)N3CCCCN(C(=O)c4ccc(F)cc4)C[C@@H]23)cc1	2.8
COc1ccccc1-c1ccc([C@@H]2[C@@H](CO)N3CCCCN(Cc4ccncc4)C[C@H]23)cc1	-4.25*
CCCNC(=O)N1[C@H](CO)[C@@H](c2ccccc2C2=CCCC2)[C@@H]1C#N	4.52
O=C(c1ccncc1)N1CC(=O)N2[C@@H](CO)[C@H](c3ccc(-c4ccccc4F)cc3)[C@@H]2C1	-4.82*
CN(C)C(=O)c1ccc(-c2ccc(C3[C@@H]4CN(Cc5nccs5)C[C@H]3N4)cc2)cc1 (stereo partly specified)	-2.04
COc1ccc(-c2ccccc2[C@@H]2[C@@H](C#N)N(C(=O)c3cccnc3)[C@@H]2CO)cc1	0.491
CCS(=O)(=O)N1CC(=O)N2[C@H](C1)[C@@H](c1ccc(C#Cc3cccc(F)c3)cc1)[C@@H]2CO	-1.64
N#C[C@@H]1N[C@@H](CO)[C@H]1c1ccc(-c2ccccc2F)cc1	2.06
Cc1cccc(-c2ccc([C@H]3[C@@H](CO)N4CCCCN(C(=O)c5cccnc5)C[C@H]34)cc2)c1	-17*
COc1ccc2c3c(n(C)c2c1)[C@@H](CO)N(C(=O)CN(C)C)CC31CCN(Cc2cncnc2)CC1	-1.02

Screening results: PubChem BioAssay, Broad Institute
